Records with an inconclusive call do not appear. Where a call stands in place of a potency, no number is given. Calls of active or inactive are those of the source. Calls follow the shape of the full dose curve.

The experiment is described as follows: p53 small molecule agonists, cell-based qHTS assay with human liver microsomes (AID 1963577). The note with it: HCT-116 p53RE-bla with human liver microsomes, ratio, 16 h; series mostly up to 66 µM. The essentials:
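Fluorescence of the beta-lactamase reporter in p53RE-bla cells, detected with LiveBLAzer substrate (2 h, room temperature, dark), served as the read-out after 16 h compound exposure at 37 C with human liver microsomes and NADPH, each 0.5 mg/mL final.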
In general terms: In qHTS, concentration-response curves come from the screen itself.
In the case of `O=C(O)CCC(=O)c1ccc(-c2ccccc2)cc1`, the Potency entry was “inactive”.
The entry for `CCCCCCCCOC(C)=O` is “inactive”.
For `O=C(Nc1ccc2c(O)c(N=Nc3ccc(N=Nc4ccc(S(=O)(=O)O)cc4)cc3)c(S(=O)(=O)O)cc2c1)c1ccccc1`, the Potency entry was “inactive”.
Under `CC(C)(C)C(=O)/C=C/c1ccc(Cl)cc1` stands “inactive”; under `OCC(O)[C@@H](O)[C@H](O)[C@H](O)CO[C@H]1O[C@H](CO)[C@@H](O)[C@H](O)[C@H]1O` (stereo not given in full), “inactive”; under `C[C@@H](CN1CC(=O)NC(=O)C1)N1CC(=O)NC(=O)C1`, “inactive”.
With `CCCCCCCCCCC(=O)O`, the Potency entry was “inactive”.
Under `CCCc1nc2c(C)cc(-c3nc4ccccc4n3C)cc2n1Cc1ccc(-c2ccccc2C(=O)O)cc1` stands “inactive”; under `CCOCCOCCOC(C)=O`, “inactive”.
Turning to `CO[Si](C)(OC)c1ccccc1`, the Potency result is “inactive”.
With `CNS(=O)(=O)Cc1ccc2[nH]cc(CCN(C)C)c2c1`, the Potency result is “inactive”.
In the case of `CCCCCCCCCC#N`, the Potency result is “inactive”.
The entry for `CCOC(=O)CCCCCCCCC(=O)OCC` is “inactive”; for `COc1cccc(O)c1` it is “inactive”; for `CC[C@H]1OC(=O)[C@H](C)[C@@H](O[C@H]2C[C@@](C)(OC)[C@@H](O)[C@H](C)O2)[C@H](C)[C@@H](O[C@@H]2O[C@H](C)C[C@H](N(C)C)[C@H]2O)[C@](C)(OC)C[C@@H](C)C(=O)[C@H](C)[C@@H](O)[C@]1(C)O` it is “inactive”.
Consider `[O-][n+]1cccc(CO)c1`, for which the Potency result was “inactive”.
Regarding `CC(C)=CCC/C(C)=C/CC/C(C)=C/CO`, the Potency result was “inactive”.
For the compound `COCCOCC(OC)OC`, the Potency result is “inactive”.
Consider `ClC(Cl)(Br)Br`, for which the Potency result was “inactive”.
The entry for `N[C@H]1CN(c2c(F)cc3c(=O)c(C(=O)O)cn(C4C[C@H]4F)c3c2Cl)CC12CC2` (stereo not given in full) is “inactive”.

For the origin of these results see PubChem BioAssay (Tox21).
